In PubChem BioAssay AID595 (National Center for Advancing Translational Sciences (NCATS), 2007):
The campaign covered roughly 71,000 compounds. About 310 (0.44%) were called active. Inconclusive results (about 5%) are left out. This is one part of a sample in which actives are shown more often than they occur. Unmarked numbers belong to inactive results. The call rests on the fitted dose curve; in most records, active means well fitted curve in either direction with a large enough effect; inconclusive means small, poorly fitted or top-dose-only effect, or another doubt; inactive means flat fitted curve, though single readings scatter.

Tested on: Hsp90 C-terminal peptide / TPR2A (Hop) interaction, human
Assay: qHTS Assay for Disrupters of an Hsp90 Co-Chaperone Interaction
Conditions: AlphaScreen TPR2A-His6 binding biotin-Hsp90 C-terminal peptide; series mostly up to 57 µM; activity change, negative = inhibition: at the top concentration
Description: NIH Chemical Genomics Center [NCGC]
NIH Molecular Libraries Screening Centers Network [MLSCN]
Hsp90 (heat shock protein 90) is the essential molecular chaperone and it accounts for 1-2% of all cytosolic proteins and is critical for the activity of diverse cellular proteins that are involved in a variety of cellular processes, including development, cell cycle, and steroid hormone signaling. Its client proteins include signaling kinases such as IGF1R, Akt, v-Src, Raf-1; regulators of cell survival such as Bcr-Abl; and transcription factors such as mutated p53, estrogen and progesterone receptors. Hsp90 has emerged as an important target for cancer treatment due to its essential role in maintaining transformation and regulating the function of oncogenic signaling proteins.
The in vivo function of Hsp90 is regulated by the binding and hydrolysis of ATP at its N-terminal. Geldanamycin binds to ATP site and inhibit Hsp90 function. Geldanamycin and its analogues are under clinical trials in cancer patients.
This domain contains the binding site for tetratricopeptide repeat (TPR) domains on HOP (Hsp Organizing Protein). TPR is a structural motif used by a significant number of cochaperones by which the in vivo function of Hsp90 is regulated. TPR2A on HOP binds specifically to MEEVD motif of the C-terminal of Hsp90.
A homogeneous AlphaScreen is developed to assess the interaction between TPR2A and MEEVD motif of the C-terminal of Hsp90 by using the isolated TPR2A domain and a synthesized 20mer Hsp90 C terminal peptide. AlphaScreen is two bead-based proximity-dependent chemical energy transfer luminescent assay platform. TPR2A-His-6 and biotinylated Hsp90 C terminal peptide will bring streptavidin donor beads and nickel chelate acceptor beads to a proximity range (less than 200 nm), and subsequently lead a chemical luminescent reaction upon exciting donor beads with 680 nm laser. Inhibition of TPR2A and MEEVD motif interaction by small molecules could attenuate or abolish this chemical luminescent reaction.
Counter screening: Biotinylated-His-6 (PerkinElmer) can be utilized as a counter screen, as it serves as a linker to bring streptavidin beads and nickel chelate beads together. The counter screen can exclude alpha screen platform false positives due to small molecules being metal chelators, biotin analogues and imidazole analogues, or due to interfering with oxygen release from donor beads. Such an assay should be utilized to qualify any activity observed in this screen.
NCGC Assay Protocol Summary:
The assay was performed on 1536-well white plate (untreated solid bottom). Liquids were dispensed by 1536-well plate washer (Kalypsys, San Diego, CA). Plates were read on EnVision (PerkinElmer, Boston, MA).TPR2A-His6 was produced using a bacteria expression system and purified using a well developed method (Ghosh et al., 2000). Hsp90 C terminal 20-mer peptide with or without an N-terminal biotin group are synthesized using automated solid phase synthesis by the Yale Keck facility. The composition of assay buffer was (in mM) 25 HEPES, 100 KCl, 2 MgCl2 and 2 DTT; 0.1% BSA and 0.01% Tween-20. TPR2A-His6 binding to biotin-Hsp90 will bring streptavidin donor beads and nickel chelate acceptor beads (PerkinElmer) together and can be measured by Alpha reading by EnVision (PerkinElmer). Free Hsp90 blocks biotin-Hsp90 binding to TPR2 and serves as a positive control in the current asssay.
The assay was performed at room temperature. All compounds were screened as titrations from […] to 46 uM final concentration. The assay was performed in 1536-well format plates (untreated white solid bottom, Corning Inc.) as follows:
Sequence,Parameter,Value,Description
1,Reagent,3 uL TPR2A-His6,Final concentration was 5nM
2,Compound,23 nL,Final titration was from 0.7 nM to 46 uM
3,Time,15 minutes,Room temperature
4,Reagent,1 uL biotin-Hsp90,With and without free Hsp90. Final concentration was 10 nM for biotin-Hsp90 and 10uM for free Hsp90.
5,Time,1 hour,Room temperature
[…]
On the % scale 0 is the no-effect control and ±100 the full control effect; potency means the concentration at half of the fitted maximal effect.

Compound	activity change, negative = inhibition	Potency
CCC(C)(NC(=O)c1ccccn1)C(=O)NC1CCCCC1 (stereo not drawn)	-3.12%	–
O=C(COc1ncnc2ccccc12)NC(=O)NCc1ccccc1	2.77%	–
O=C(O)CCCCC(=O)O	-1.35%	–
COc1ccc(C(=O)N2CCC3(CC2)CCN(c2ccccn2)CC3)cc1	2.71%	–
O=C(Nc1cccc(F)c1)N1CC2(CCN(C(=O)c3csnn3)CC2)C1	1.12%	–
CCOC(=O)CSc1nnc(CNc2ccc(F)cc2)o1	-0.588%	–
O=c1c(-c2ccc(F)cc2)nc2cncnc2n1-c1ccccc1	-0.766%	–
CCOC(=O)C(CCOc1cccc(CC)c1)C(=O)OCC	–	25.1 µM [activator] (active)
COc1ccc(C[C@H](N)C(=O)N[C@@H]2[C@H](O)[C@H](n3cnc4c(N(C)C)ncnc43)O[C@@H]2CO)cc1	-4.16% [at 26 µM]	–
Cc1ccccc1N1CCN(S(=O)(=O)C[C@@]23CC[C@H](C[C@H]2NC(=O)[C@@H](N)CCS(C)(=O)=O)C3(C)C)CC1	-8.53%	–
CC(C)CC1(C(=O)NCc2ccccn2)C=CCN1C(=O)c1ccccc1 (stereo not drawn)	-3.81%	–
COc1ccccc1CNc1ccnc(-c2c(C)noc2C)n1	3.49%	–
C[C@@H]1O[C@@H](O[C@@H]2[C@@H](O)[C@H](OCCc3ccc(O)c(O)c3)O[C@H](CO[C@@H]3O[C@H](CO)[C@@H](O)[C@H](O)[C@H]3O)[C@H]2OC(=O)/C=C/c2ccc(O)c(O)c2)[C@H](O)[C@H](O)[C@H]1O	-0.838%	–
O=C(Cl)c1ccc([N+](=O)[O-])cc1	0.785%	–
C#CCN1CC(C)/C(=N/O)CC1C (stereo not drawn)	0.89%	–
COC(=O)c1c(-c2ccc(C)cc2)csc1N	-5.56%	–
CC1(CCC(=O)OC2CCCCC2)OCCO1	-2.62% [at 11 µM]	–
C(=C\c1ccccc1)/CSc1nnc(-c2cccnc2)n1Cc1ccco1	-3.91%	–
CCCn1c(-c2ccc(F)cc2)nc2c(NC3CCN(Cc4ccccc4)C3)nc(C)nc21 (stereo not drawn)	-16.3%	–
N[C@H](C(=O)O)c1ccc(C(=O)O)c(O)c1	-1.81%	–
CCOc1ccc(C(=O)N(Cc2ccc(N(C)C)cc2)C2CCS(=O)(=O)C2)cc1 (stereo not drawn)	-13%	–

Compound	activity change, negative = inhibition	Potency
CCOC(=O)c1c(NC(=O)CSc2nnc(CN3CCOCC3)n2C)sc2c1CCCC2	-2.12%	–
O=C(O)[C@@H](O)Cc1ccccn1	-2.31% [at 11 µM]	–
Cn1cc(-c2nc3cncnc3n(-c3ccccc3)c2=O)c2ccccc21	12.7%	–
CC/C=C/C/C=C/C/C=C/CCCCCCCC(=O)OCC	1.86%	–
CN(C)c1ccc(-c2nc(NCCN3CCOCC3)c3ccccc3n2)cc1	-7.7%	–
O=C(c1ccncc1)N1CCC2(CCN(Cc3cc(C(F)(F)F)cc(C(F)(F)F)c3)CC2)CC1	-0.985%	–
COC(=O)[C@@]1(Cc2ccc(OC)cc2)[C@H]2c3cc(C(=O)N4CCCC4)n(Cc4ccc(OC(F)(F)F)cc4)c3C[C@H]2CN1C(=O)c1ccccc1	-21%	–
COc1ccc(OC)c(CN2C(=O)CCC2(C)C(=O)NC2CCCCCC2)c1 (stereo not drawn)	-12.8%	–
Cc1noc(C)c1-c1cc(NCc2cccnc2)ncn1	-0.41%	–
COc1ccc(-n2c(=O)c(-c3cn(C)c4ccccc34)nc3cnc(OC)nc32)cc1	-7%	–
CN(C)CCCn1c2ccccc2c2cnccc21	-5.16% [at 11 µM]	–
CN(CCCNC(=O)CN1C(=O)CC(C)(C)S(=O)(=O)c2ccccc21)C1CCCCC1	-2.54%	–
CCCCC[C@H](O)CCCC(=O)O	-7.89%	–
OCCCNCc1ccccn1	-9.89% [at 11 µM]	–
COCCn1c(=O)c(CCc2ccccc2)nc2cnc(N3CCNCC3)nc21	-2.61%	–
CC(C)NC(=O)N1CCCC2(CCN(C(=O)c3cccn3C)CC2)C1	-1.72%	–
CC(C)Cn1c(CN(Cc2ccccc2)Cc2ccccc2)nc2c1c(=O)n(C)c(=O)n2C	2.13%	–
COc1ccc(NC(=O)N2CC3(CCN(C(=O)c4cccn4C)CC3)C2)cc1	-8.94%	–
O=c1[nH]c(=O)n([C@H]2C[C@H](O)[C@H](CO)O2)cc1Br	-2.56%	–
CCCCC/C=C/C=C/C=O	0.076%	–
COC(=O)c1c(NC(=O)CSc2nc3c(c(=O)n(C)c(=O)n3C)n2C(C)C)sc(C)c1C	-2.6%	–

Compound	activity change, negative = inhibition	Potency
c1ccc2c(Nc3ccncc3)nc(-c3ccoc3)nc2c1	-15.2%	–
S=c1[nH]nc(SCc2ccccc2Cl)c2[nH]cnc12	-1.97% [at 11 µM]	–
Brc1cc(Br)c(Oc2cc(Br)c(Br)cc2Br)cc1Br	12.2%	–
Cc1nc2cnc(N3CCNCC3)nc2n(CCc2ccccc2)c1=O	-7.4%	–
NCC(=O)[C@@H](O)[C@H](O)[C@H](O)CO	-1.57% [at 11 µM]	–
O=C(NCC12CC3CC(C1)CC(CNC(=O)N1CCCC1)(C3)C2)N1CCCC1	-1.73%	–
N#Cc1cccc(-c2nc3cnc(N4CCNCC4)nc3n(C3CC3)c2=O)c1	-4.38%	–
CCCn1c(=O)c2[nH]c(-c3ccc(OCC(=O)NCCN)cc3)nc2n(CCC)c1=O	-19.8%	–
CSc1ccc(S(=O)(=O)Nc2cccc(F)c2)cc1	-0.401%	–
Oc1c(C(c2ccccn2)N2CCOCC2)ccc2cccnc12 (stereo not drawn)	–	2 µM (active)
Cc1cc(Cl)ccc1OCC(=O)Oc1c(Cl)c(Cl)c(Cl)c(Cl)c1Cl	0.356% [at 11 µM]	–
Cc1ccc(S(=O)(=O)Nc2ccccc2CNc2c(C)n(C)n(-c3ccccc3)c2=O)cc1	-1.54%	–
O=C(O)C1CCCN1S(=O)(=O)c1ccc2c(c1)CCC2 (stereo not drawn)	0.639%	–
CC1(C)S[C@@H]2[C@@H](NC(=O)[C@@H](N)c3ccccc3)C(=O)N2[C@H]1C(=O)O	-8.43%	–
CN1CCN(S(=O)(=O)c2ccc(NC(=O)C3CCCO3)cc2)CC1 (stereo not drawn)	inactive	–
C[C@]1(O)CC[C@H]2[C@H]3CC=C4N5CCN=C5CC[C@@]4(C)[C@H]3CC[C@@]21C	-4.96% [at 11 µM]	–
COc1ccc(CN2C(=O)CN=C2Nc2ccc(C)cc2C)cc1	-1.44%	–
Cc1ccc(Br)cc1	1.28%	–
CCCS(=O)(=O)N1CCC(C(=O)NCCCN(C)Cc2ccccc2)CC1	2.07%	–
COc1ccc(Cl)cc1NC(=O)C1CC(=O)N(c2ccc(F)cc2)C1 (stereo not drawn)	-6.06%	–
CC(=O)CCS(=O)(=O)c1ccc(C)c(C)c1	-3.12%	–
